Shown are actives, neighbours in structure and some others; about 1.4% of the full set was active somewhere.
ASM inhibitor – blocks human secretory acid sphingomyelinase; Potency, µM (titrated, usually from 57.5 µM), for inactives: at the top dose activity change, negative = inhibition, usual class: inhibitors; placental ASM, HMU-PC fluorogenic substrate, 60 min; hit rate 0.006% among 340,000; P17405; also: potency is read from the fitted curve at half-maximal effect
Target sequence (P17405 47-631 limits assumed): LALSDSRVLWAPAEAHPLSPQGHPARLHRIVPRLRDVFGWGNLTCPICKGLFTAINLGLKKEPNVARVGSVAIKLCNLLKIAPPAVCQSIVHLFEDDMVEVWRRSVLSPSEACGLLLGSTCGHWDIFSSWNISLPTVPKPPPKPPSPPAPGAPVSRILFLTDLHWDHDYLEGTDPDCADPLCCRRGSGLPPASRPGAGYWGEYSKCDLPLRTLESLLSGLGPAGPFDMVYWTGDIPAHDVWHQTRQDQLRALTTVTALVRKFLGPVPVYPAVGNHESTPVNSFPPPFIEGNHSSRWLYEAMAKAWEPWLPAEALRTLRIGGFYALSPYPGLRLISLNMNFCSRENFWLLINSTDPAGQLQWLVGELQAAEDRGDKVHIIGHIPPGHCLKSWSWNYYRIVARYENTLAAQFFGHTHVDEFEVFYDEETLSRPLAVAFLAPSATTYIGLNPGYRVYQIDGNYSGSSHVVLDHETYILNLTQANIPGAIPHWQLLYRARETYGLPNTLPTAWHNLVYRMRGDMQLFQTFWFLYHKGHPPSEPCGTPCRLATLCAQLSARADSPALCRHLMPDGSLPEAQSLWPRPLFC
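Human placenta-derived ASM enzyme was preincubated with compound for 10 minutes at room temperature, then given fluorogenic substrate HMU-PC0 (9 uM final) for 60 minutes at 37 °C; a pH 10 stop preceded fluorescence reading at Ex 386/Em 447 nm.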
TSG101-PTAP inh – blocks PTAP/TSG101 interaction to inhibit HIV-1 budding; Q99816; Fluorescence polarization, FITC-PTAP peptide / Tsg101 binding; Potency, µM (series often up to 115 µM), for inactives: at the highest dose activity change, negative = inhibition, usual class: inhibitors; 340,000 tested, under 10 active; active = well fitted inhibition curve with a large enough effect in the main read-out, with a control signal flat, not every such curve was filed as active; inconclusive = small, poorly fitted or top-dose-only effect, or effect the other way, or a change in a side signal; inactive = no such curve, though single readings can be large or run the other way; also: potency is read from the fitted curve at half-maximal effect; % of control where 0% means no effect
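Steps: Tsg101 binding domain dispensed (10 uM final), compounds pinned in DMSO, FITC-labeled PTAP-motif peptide added (50 nM final); after 20 min binding at room temperature, polarization measured.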
ALOX12 inh – blocks human arachidonate 12S-lipoxygenase; hit rate 1.1% among 580,000; Potency, µM (top dose mostly 108 µM), for the others: top-dose activity change, negative = inhibition, hits mostly inhibitors; purified 12hLO, xylenol orange hydroperoxide absorbance; also: potency is read from the fitted curve at half-maximal effect; % is scaled to controls: 0 for no effect and ±100 for the full control effect
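Purified human 12hLO at 150 nM in 25 mM Hepes, 0.01% Triton X-100, pH 7.0, preincubated 15 min at room temperature with compound. Reaction started with 40 uM arachidonic acid, 30 min at room temperature. Hydroperoxide measured by Fe-xylenol orange, 573/405 nm absorbance ratio.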
Vif-A3F inh – Vif-A3F binding inhibition; AID 602313; hit rate 0.2% among 390,000; Potency, µM (highest dose often 46.1 µM), inactives show top-dose activity, negative = active; HeLa A3F-eYFP + Vif (tagged APOBEC3F with the HIV-1 protein that degrades it), YFP fluorescence increase; also: potency is read from the fitted curve at half-maximal effect; % of control where 0% means no effect; nearly all actives have a fitted effect of over 65% in size
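HeLa cells stably expressing Vif plus C-terminally eYFP-tagged A3F were seeded, incubated overnight at 37 deg C, dosed with compound, incubated overnight again at 37 deg C. Yellow fluorescence (Ex 488/Em 500-530) reported blocked Vif-mediated A3F-eYFP degradation.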
pAkt inh – blocks phosphorylation of Akt; AID 651550; activity change, % for hits at 50 µM; hit rate 0.32% among 360,000; Neuro2A IGF-stimulated pAkt S473 HTRF, 20 min; stronger effect = lower value; in the data active = activity change below about -80%; inconclusive = mostly about -51% to -80%; also: % is scaled to controls: 0 for no effect and ±100 for the full control effect
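Neuro2A cells (4,500/well, DMEM with 0.5% FBS) were treated with compound at a single 50 µM final concentration, stimulated with 6 nM IGF for 20 min at 37 °C, and lysed. Phospho-Akt Ser473 was read by HTRF as 665/615 ratio ×10^4.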
Vif-APOBEC3G blk – Vif-A3G binding inhibition; Q9HC16; HeLa A3G-eYFP + Vif (tagged APOBEC3G with the HIV-1 protein that degrades it), YFP fluorescence, overnight; Potency, µM (highest dose often 46.1 µM), for inactives: at the highest dose activity, negative = active, actives largely listed as inhibitors; hit rate 0.076% among 410,000; AID 602310; also: potency is read from the fitted curve at half-maximal effect; % is scaled to controls: 0 for no effect and ±100 for the full control effect; nearly all actives have a fitted effect of over 60% in size
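Read-out is eYFP fluorescence (Ex 488/Em 500-530) from Vif-expressing HeLa A3G-eYFP cells; more signal means A3G escaped Vif-mediated degradation. Cells plated overnight, compound pinned in, incubated overnight at 37 deg C.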
Active calls of the source: *; ! = a repeat was not active; [ ] = another dose, or the depositor's remark. Unless noted, calls follow the shape of the dose curve; as a rule, active = well fitted curve in the direction sought with a large enough effect; inconclusive = small, poorly fitted or top-dose-only effect, or another doubt; inactive = no such curve, though single readings can be large; an effect the other way counts as inactive or inconclusive.

CCOC(=O)C1=C(C)Nc2nc(SCc3ccccc3)nn2C1c1ccc(C)cc1 (stereo not drawn) was read as ALOX12 inh 3%.
Screening CNC(=S)N/N=C/c1cn(Cc2ccc(F)cc2)c2ccccc12 returned ASM inhibitor inconclusive, TSG101-PTAP inh -1%, ALOX12 inh 28µM*, Vif-A3F inh -11%, pAkt inh inactive and Vif-APOBEC3G blk -22%.
c1ccc2c3c([nH]c2c1)CCCC3 was read as Vif-APOBEC3G blk -2%.
`O=C(NCC(O)c1ccc(F)cc1F)c1ccc(=O)[nH]c1` (stereo not drawn) gave ALOX12 inh 15%.
Screening COc1ccc(/C=C/c2nc(C#N)c(NCCCN(C)C)o2)cc1OC returned ALOX12 inh -18%.
CCOC(=O)Cn1c2ccccc2c2nc3ccccc3nc21 was read as ASM inhibitor 4%, TSG101-PTAP inh -5%, ALOX12 inh -19%, Vif-A3F inh inconclusive, pAkt inh inactive and Vif-APOBEC3G blk 2%.
Cc1cccc(NC(=O)c2cccc(S(=O)(=O)Nc3ccccc3C(=O)O)c2)c1 was read as ASM inhibitor -1%, TSG101-PTAP inh -3%, ALOX12 inh 0%, Vif-A3F inh -2%, pAkt inh inactive and Vif-APOBEC3G blk -4%.
For COC(=O)[C@]12CCC(C)(C)C[C@@H]1[C@@H]1C(=O)C=C3[C@@]4(C)C=C(C#N)C(=O)C(C)(C)[C@@H]4CC[C@@]3(C)[C@]1(C)CC2 the results were ALOX12 inh 9.7µM*.
S=C(NCCc1ccc(Cl)cc1)Nc1ccc(Nc2ccccc2)cc1 was read as ALOX12 inh 28µM*.
For CCOC(=O)c1nsnc1NCCSC(=N)N the results were ASM inhibitor 25%, TSG101-PTAP inh 0%, ALOX12 inh 45µM*, Vif-A3F inh 1%, pAkt inh inactive and Vif-APOBEC3G blk 1%.
For Oc1c(Br)cc(Br)c(/C=N/n2c(-c3ccccc3)n[nH]c2=S)c1Br the results were ASM inhibitor -20%, TSG101-PTAP inh -3%, ALOX12 inh 18µM*, Vif-A3F inh inconclusive, pAkt inh inactive and Vif-APOBEC3G blk -5%.
For CC(Oc1cccc(Cl)c1)C(=O)NC(C)c1ccccc1 (stereo not drawn) the results were ALOX12 inh 34%.
CCn1c(-c2nn(C)c(C)c2Cl)n[nH]c1=S was read as ASM inhibitor 1%, TSG101-PTAP inh -3%, ALOX12 inh -16%, Vif-A3F inh -6%, pAkt inh inactive and Vif-APOBEC3G blk 3%.
Screening O=C(O)Cn1cc(C(=S)N2CCCCC2)c2ccccc21 returned ASM inhibitor 2%, TSG101-PTAP inh -6%, ALOX12 inh 40µM*, Vif-A3F inh -2%, pAkt inh inactive and Vif-APOBEC3G blk -1%.
Screening CC(CC(=O)Nc1cccc(Br)c1)n1ccnc1 (stereo not drawn) returned ALOX12 inh 46%.
For O=C(c1ccc(S(=O)(=O)N2CCCCC2)cc1)N1CCCc2ccccc21 the results were ASM inhibitor -6%, TSG101-PTAP inh -1%, ALOX12 inh -6%, Vif-A3F inh 3%, pAkt inh -108%* and Vif-APOBEC3G blk 1%.
Screening CCN1/C(=C/c2ccc3cc(C)ccc3[n+]2C)Sc2ccc3sccc3c21 returned ASM inhibitor -12%, TSG101-PTAP inh -1%, ALOX12 inh 45µM*, Vif-A3F inh inconclusive, pAkt inh inactive and Vif-APOBEC3G blk -9%.
`O=c1nccc(NCc2ccco2)[nH]1` gave ASM inhibitor 2%, TSG101-PTAP inh -8%, ALOX12 inh inconclusive, Vif-A3F inh -1%, pAkt inh -108%* and Vif-APOBEC3G blk 1%.
`CCCCCC(=O)Nc1cccc(C2=NOC3(C2)C[C@@H](C(N)=O)N(C(=O)c2cc([N+](=O)[O-])cc([N+](=O)[O-])c2C)C3)c1` (stereo partly drawn) gave ASM inhibitor -16%, TSG101-PTAP inh 1%, ALOX12 inh inconclusive, Vif-A3F inh 4%, pAkt inh inactive and Vif-APOBEC3G blk 0%.
For Cc1cc(-c2nc3ccncc3[nH]2)c(C)o1 the results were ALOX12 inh 49%[176 µM].
`Cc1[nH]c2ccccc2c1/C=N/Nc1ccc([N+](=O)[O-])cc1` gave ASM inhibitor -29%, TSG101-PTAP inh 1%, ALOX12 inh -21%, Vif-A3F inh 10µM*, pAkt inh inactive and Vif-APOBEC3G blk 10µM*.
COc1cc(NC(=S)N[C@H]2CO[C@H]3[C@@H]2OC[C@H]3OC(=O)Nc2ccccc2)cc(OC)c1 was read as ALOX12 inh -16%.
Screening O=C(NN=Cc1ccc(F)cc1)c1cccc(S(=O)(=O)N2CCCC2)c1 returned ASM inhibitor 1%, TSG101-PTAP inh -2%, ALOX12 inh 16µM*, Vif-A3F inh 8%, pAkt inh inactive and Vif-APOBEC3G blk 1%.
`Cc1nn(Cc2ccccc2)c2ncccc12` gave ASM inhibitor 0%, TSG101-PTAP inh -1%, ALOX12 inh 45µM*, Vif-A3F inh 0%, pAkt inh inactive and Vif-APOBEC3G blk -1%.
COc1cccc(C(=O)N2CCC3(CC2)NC(=O)N(c2cccc(F)c2)N3)c1 was read as ALOX12 inh 2µM*.
Cn1cc(/C=C2\SC(=S)N(NC(=O)c3ccccc3)C2=O)c2ccccc21 was read as ASM inhibitor -23%, TSG101-PTAP inh inconclusive, ALOX12 inh 10%, Vif-A3F inh inconclusive, pAkt inh inactive and Vif-APOBEC3G blk 5%.
CCOc1ccccc1CN1CCC2(CCN(Cc3ccc(F)cc3)CC2)Oc2ccccc21 was read as ALOX12 inh 32µM*.
CCOC(=O)C1CCN(C(=O)C(C)OC(=O)c2nn(C(C)C)c(=O)c3ccccc23)CC1 (stereo not drawn) was read as ALOX12 inh 11%.
For O=S(=O)(O)c1cc(O)c2cc(Nc3ccccc3)ccc2c1 the results were ASM inhibitor 335%, TSG101-PTAP inh -8%, ALOX12 inh 35µM*, Vif-A3F inh -6%, pAkt inh inactive and Vif-APOBEC3G blk 1%.
`COc1ccc2[nH]c(C(=O)N/N=C/c3ccc(OC)c(O)c3)cc2c1` gave ASM inhibitor -7%, TSG101-PTAP inh 3%, ALOX12 inh 1%, Vif-A3F inh 1%, pAkt inh inactive and Vif-APOBEC3G blk 2.5µM*.
For CCOC(=O)c1cc(-c2ccccn2)nc2c1c(C)nn2-c1ccc(C)cc1 the results were ALOX12 inh -2%.

Screening results deposited in PubChem by National Center for Advancing Translational Sciences (NCATS).
